JMJD2A Tudor = JMJD2A Tudor domain (human) inhibition; O75164; AlphaScreen JMJD2A-Tudor / H3K4me3 peptide binding; Potency, µM (highest dose often 114 µM), inactives show at the highest dose activity change, negative = inhibition, most hits filed as inhibitors; 390,000 tested, 4.4% active; AID 504339; also: % is scaled to controls: 0 for no effect and ±100 for the full control effect; nearly all actives have a fitted effect of over 50% in size
HP1b chromo inh = blocks HP1-beta chromodomain binding to methylated histone tails. AlphaScreen HP1-beta / biotin-H3K9me3 peptide binding. 390,000 tested, 0.56% active. Potency, µM (doses to about 114 µM), inactives show at the highest dose activity change, negative = inhibition, most hits filed as inhibitors; also: nearly all actives have a fitted effect of over 70% in size
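AlphaScreen: HP1-beta (50 nM) preformed 30 min with biotin-H3(1-18)K9me3 peptide (50 nM) in PBS pH 7.4, 0.01% Tween-20. Compound added for 30 min at RT, then streptavidin donor/nickel chelate acceptor beads (10 ug/mL) for 30 min.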
12-LOX inh = blocks human arachidonate 12S-lipoxygenase; P18054; purified 12hLO, xylenol orange hydroperoxide absorbance; AID 1671190; 580,000 tested, 1.1% active; Potency, µM (series often up to 108 µM), for inactives: at the highest dose activity change, negative = inhibition, most hits filed as inhibitors; also: % is scaled to controls: 0 for no effect and ±100 for the full control effect
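Purified human 12hLO at 150 nM in 25 mM Hepes, 0.01% Triton X-100, pH 7.0, preincubated 15 min at room temperature with compound. Reaction started with 40 uM arachidonic acid, 30 min at room temperature. Hydroperoxide measured by Fe-xylenol orange, 573/405 nm absorbance ratio.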
G9a inh = inhibitors of human histone lysine methyltransferase G9a; G9a H3K9 monomethylation, AlphaScreen, 2 h; Q96KQ7; Potency, µM (highest dose often 102 µM), inactives show at the highest dose activity, negative = inhibition, hits mostly inhibitors; 350,000 tested, 8.8% active; also: % is scaled to controls: 0 for no effect and ±100 for the full control effect; nearly all actives have a fitted effect of over 75% in size
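Readings reflect AlphaScreen signal from monomethyl-H3K9 antibody detection. HMT at 20 nM; substrate b-H3K9 500 nM; cofactor SAM 20 uM; 2 h RT reaction; compounds tested as titrations in qHTS with 15 min preincubation.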
PLK1 PBD inh = blocks phosphopeptide binding to human PLK1 polo-box domain; Potency, µM, for inactives: max response, negative = inhibition, actives largely listed as inhibitors; AID 720504; 360,000 tested, 2.8% active; P53350; Plk1 PBD binding of FITC phosphopeptide, fluorescence polarization; also: series mostly up to about 57 µM; % is scaled to controls: 0 for no effect and ±100 for the full control effect; nearly all actives have a fitted effect of over 65% in size
Target sequence (P53350 whole entry, looked up, the tested form may be a part): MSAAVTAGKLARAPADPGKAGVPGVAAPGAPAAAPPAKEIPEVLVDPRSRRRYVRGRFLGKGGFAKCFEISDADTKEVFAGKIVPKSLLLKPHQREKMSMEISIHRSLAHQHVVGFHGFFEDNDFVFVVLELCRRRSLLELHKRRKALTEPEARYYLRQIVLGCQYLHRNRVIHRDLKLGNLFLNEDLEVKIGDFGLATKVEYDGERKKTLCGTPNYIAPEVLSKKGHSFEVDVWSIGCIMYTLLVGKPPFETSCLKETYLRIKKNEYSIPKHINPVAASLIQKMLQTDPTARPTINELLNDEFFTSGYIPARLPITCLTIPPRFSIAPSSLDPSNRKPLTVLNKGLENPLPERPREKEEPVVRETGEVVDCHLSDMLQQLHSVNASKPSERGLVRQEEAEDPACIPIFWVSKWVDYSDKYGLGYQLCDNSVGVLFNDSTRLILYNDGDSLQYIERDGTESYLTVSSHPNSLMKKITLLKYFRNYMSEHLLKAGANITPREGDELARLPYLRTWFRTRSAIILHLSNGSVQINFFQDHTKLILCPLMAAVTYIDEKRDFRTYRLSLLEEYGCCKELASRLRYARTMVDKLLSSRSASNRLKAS
BAZ2B block = BAZ2B (human) inhibition. Q9UIF8. AlphaScreen BAZ2B-H3K14Ac peptide displacement. Potency, µM (top dose mostly 114 µM), inactives show top-dose activity change, negative = inhibition, hits mostly inhibitors. 360,000 tested, 4.4% active; also: % is scaled to controls: 0 for no effect and ±100 for the full control effect; nearly all actives have a fitted effect of over 60% in size
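Inhibition is scored as reduced AlphaScreen emission. The BAZ2B/b-H3(5-23)K14Ac complex (50 nM each) in PBS pH 7.4, 0.01% Tween-20 meets compound (up to 110 uM) for 30 min at RT before bead addition.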
Numbers without * were called inactive; ? = inconclusive; . = not tested or not shown; ! = not confirmed by another sample; [ ] = another dose, or the depositor's remark. The list is not random: actives were taken first. Their share in the collection is about 9%. Calls follow the shape of the dose curve; as a rule, active = well fitted curve in the direction sought with a large enough effect; inconclusive = small, poorly fitted or top-dose-only effect, or another doubt; inactive = no such curve, though single readings can be large; an effect the other way counts as inactive or inconclusive. Potency is read from the fitted curve at half-maximal effect.

SMILES	JMJD2A Tudor	HP1b chromo inh	12-LOX inh	G9a inh	PLK1 PBD inh	BAZ2B block
O=C(COC(=O)c1ccccc1NC(=O)c1ccco1)Nc1ncc(Cl)cc1Cl	-15%	25%	?	?	-14%	-2%
CC(=O)Nc1ccc(S(=O)(=O)c2ccc(N)cc2)cc1	-1%	57%	-7%	-4%[59 µM]	0%	-27%
O=C(c1ccccc1F)N1CCC2CC1c1cc(N3CCCCC3)ccc12 (configuration not stated)	.	.	-11%	.	-4%	.
O=C(NCCCO)c1ccc(CSc2nc3ccccc3c(=O)[nH]2)cc1	-17%	29%	-15%	7%	-5%	-17%
c1ccc(CNc2ccccn2)cc1	1%	38%	0%	-7%	2%	-3%
Cc1ccc(NC(=O)C2CCCN(S(=O)(=O)c3cnc[nH]3)C2)cc1C (configuration not stated)	-32%	22%	-2%	-8%[59 µM]	?	8%
CCCN(C(=O)CSCc1c(C)noc1C)c1c(N)n(Cc2ccccc2)c(=O)[nH]c1=O	-15%	-14%	-27%	45µM*	-9%	3%
O=C(c1cc(-c2ccccc2O)on1)N1CCc2ccccc2C1	-14%	34%	?	4%	-6%	5%
C=CCn1c(SCC(=O)c2[nH]c(C)c(C(C)=O)c2C)nnc1-c1ccncc1	-3%	20%	0%	-29%[59 µM]	-1%	-30%
O=C(c1ccco1)N1CCN(C(=O)c2ccc(COc3ccc4c(c3)CCC4)o2)CC1	?	10%	8%	1%[0.0925 µM]	-17%	50µM*
Cc1ccc(C(=O)NC[C@H]2O[C@@H](CC(=O)N3CCCC3)[C@H](O)[C@@H]2O)cc1	.	.	0%[176 µM]	.	.	.
CC(=O)O/N=C1\C(=O)N(Cc2ccc(C)cc2)c2ccccc21	-32%	1%	?	50µM*	?	-29%
Fc1ccc(-c2[nH]ncc2CNCc2cccc(Cn3cccn3)c2)cc1	.	.	18µM*	.	.	.
CC1=C[C@@H](CN(C)C)[C@H](C(C)C)C[C@H]1Cc1nc2c(C)cccc2[nH]1	.	.	114%[176 µM]	.	.	.
Clc1cccc(-c2nn3c(-c4ccc5ccccc5n4)nnc3s2)c1	.	.	35µM*	.	.	.
O=C(COC(=O)C1C2CC3OC(=O)C1C3C2)Nc1cccc(C(F)(F)F)c1 (configuration not stated)	7%	24%	-15%	-11%	-6%	-6%
OCCNCCO	-10%	10%	32%	0%[12.7 µM]	-8%	3%
COc1ccc(Nc2nc(N3CCOCC3)c3nccnc3n2)cc1OC	.	.	-13%	.	.	.
NC(=S)N/N=C/c1ccc(-n2nncc2-c2ccc(Cl)cc2)cc1	?	-9%	.	45µM*	?	?
CCCCCC(=O)NC(=S)Nc1ccc(N2CCOCC2)cc1	-20%	0%	?	3.5µM*	-24%	?
CCc1ccc(OCCn2ccnc2)cc1	28µM*	?	?	22µM*	6%	?
COc1ccc(Cc2nn3c(Cn4nnc5ccccc54)nnc3s2)cc1	89µM*	?	4%	1.6µM*	21µM*	-38%
CCCCNC(=S)Nc1ccc2nc(N3CCN(CC)CC3)cc(C)c2c1	?	12%	?	?	-24%	?
Cc1ccsc1C(=O)N(Cc1nnc(-c2ccccc2Cl)o1)C1CC1	-1%	37%	-5%	?	-7%	-7%
CCc1nnc(NC(=O)CCN2C(=O)c3ccccc3C2=O)s1	-15%	7%	2%	-42%	-5%	-2%
SMILES	JMJD2A Tudor	HP1b chromo inh	12-LOX inh	G9a inh	PLK1 PBD inh	BAZ2B block
CSC1=NSC2=NC(=O)/C(=C/c3coc4ccccc4c3=O)C(=N)N12	-32%	58%	?	?	21µM*	-31%
N#Cc1cc2ccccc2n2nnnc12	0%	17%	-4%	50µM*	0%	-10%
COc1ccc(C(=O)C[n+]2cn(C(F)F)c3ccccc32)c(F)c1	-7%	26%	4%	?	13µM*	.
COc1ccc(S(=O)(=O)N[C@@H](CSCc2ccccc2)C(=O)O)cc1	-17%	18%	?	50µM*	-3%	?
Cc1cccc(Nc2nnc(-c3ccc(C)c(S(=O)(=O)N4CCN(C)CC4)c3)c3ccccc23)c1	-33%	3%	-11%	18µM*	.	?
Cc1ccc(-n2c(C)cc(C(=O)CN3CCOCC3)c2C)cc1C	-35%	9%	4%	-33%	-9%	-33%
O=C(CCN1CCOCC1)c1ccccc1	-8%	37%	-4%	45µM*	?	2%
CCOC(=O)c1cccc(NC(c2nnc(-c3ccccc3)o2)c2ccccc2F)c1 (configuration not stated)	-12%	16%	-1%	18%[59 µM]	.	-5%
CCCCn1c(=NC(=O)c2cccnc2)c(C(=O)OCC)cc2c(=O)n3ccccc3nc21	-16%[57.1 µM]	-12%	0%	0%[12.7 µM]	?	1%
CC(C)C(=O)NC(=S)Nc1nnn(C)n1	1.1µM*	?	?	8.9µM*	-14%	56µM*
O=[N+]([O-])c1cc(-c2nnc(Nc3ccc(O)cc3)c3ccccc23)ccc1N1CCOCC1	?	?	2%	20µM*	-13%	?
CCCNC(=O)c1cccc(Cn2cc(Br)c([N+](=O)[O-])n2)c1	2%	24%	1%	-11%	6%	-1%
NNC(=O)C(=O)Nc1ccc(O)cc1	4%	26%	-12%	16µM*	0%	-3%
O=c1c2ccccc2cnn1Cc1nc(-c2ccc3nc[nH]c3c2)no1	.	.	75%	.	.	.
CCc1ccc(N(Cc2cccs2)C(=O)c2cccs2)cc1	.	.	54%	.	.	.
CCOc1cc(/C=C2\NC(=O)NC2=O)cc([N+](=O)[O-])c1O	-13%[11.4 µM]	-22%	-23%	.	-27%	?
Cc1ccc2c(Cl)cc(Cl)c(OCC(=O)NCc3ccco3)c2n1	.	.	.	9%[12.7 µM]	.	40µM*
CSc1ccc(COC(=O)c2cc([N+](=O)[O-])ccc2N2CCOCC2)cc1	?	?	-24%	45µM*	-15%	-30%
CC(=O)N(/N=C1/C(=O)Nc2ccccc21)c1ccccc1	?	?	-4%	14µM*	?	-37%
COc1ccc(C(=O)NC(=S)NCc2ccccc2)cc1	-24%	5%	0.71µM*	.	2%	?
Cc1cc(-n2c(C)cc(C(=S)N3CCOCC3)c2C)ccc1Br	?	?	-29%	13µM*	?	45µM*
